Screening data from PubChem.
Only some compounds are listed: those with a hit (about 21% of all), similar ones and a draw of the others.
RORg inh = qHTS for inhibitors of ROR gamma transcriptional activity; Nuclear receptor ROR-gamma (Mus musculus), P51450; Drosophila S2 Gal4-RORgamma UAS-luciferase reporter, 20 h; Potency, µM (titrated, usually from 53.6 µM), for inactives: top-dose activity change, negative = inhibition, hits mostly inhibitors; 310,000 compounds, 5.4% hits; AID 2551, 2010; also: potency is read from the fitted curve at half-maximal effect; nearly all actives have a fitted effect of over 60% in size
Target sequence (P51450 whole entry, looked up, the tested form may be a part): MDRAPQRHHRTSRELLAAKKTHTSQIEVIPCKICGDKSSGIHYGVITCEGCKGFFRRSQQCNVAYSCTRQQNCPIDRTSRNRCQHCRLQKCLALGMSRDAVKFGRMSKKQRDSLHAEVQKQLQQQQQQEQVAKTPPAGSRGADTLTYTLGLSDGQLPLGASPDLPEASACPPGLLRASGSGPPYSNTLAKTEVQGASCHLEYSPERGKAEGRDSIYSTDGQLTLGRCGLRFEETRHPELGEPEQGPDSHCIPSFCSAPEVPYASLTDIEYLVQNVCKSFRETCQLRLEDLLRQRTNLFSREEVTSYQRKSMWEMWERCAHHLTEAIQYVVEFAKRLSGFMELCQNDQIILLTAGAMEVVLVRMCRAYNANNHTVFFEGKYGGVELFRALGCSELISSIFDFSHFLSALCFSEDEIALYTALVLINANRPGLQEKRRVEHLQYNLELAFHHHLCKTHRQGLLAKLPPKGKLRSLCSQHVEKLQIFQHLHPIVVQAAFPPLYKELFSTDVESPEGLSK
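Luminescence from a UAS-regulated Photinus luciferase reporter in stably transfected Drosophila Schneider cells is measured; decreased signal marks ROR gamma inhibition. Fusion expression is induced by 700 uM copper sulfate for 20 hr.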
DT40 TDP1 no CPT = qHTS for Inhibitors of human tyrosyl-DNA phosphodiesterase 1 (TDP1): qHTS in cells in absence of CPT. DT40 Tdp1-/- hTDP1 cells, no CPT, ATP luminescence, 48 h. Potency, µM (titrated, usually from 46.2 µM), inactives show at the highest dose activity change, negative = growth inhibition, hits mostly inhibitors. 420,000 compounds, 15% hits. AID 686978, 2013; also: potency is read from the fitted curve at half-maximal effect; nearly all actives have a fitted effect of over 55% in size
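Stably hTDP1-transfected Tdp1-null chicken DT40 cells were treated with library compounds minus camptothecin and grown for at least 48 hr at 37 °C, after which cellular ATP was quantified by luminescence.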
Gal4-VP16 FLuc = VP16 counterscreen qHTS for inhibitors of ROR gamma transcriptional activity; Drosophila S2 Gal4-VP16 UAS-luciferase, luminescence, 20 h; Potency, µM (top dose mostly 53.6 µM), without a hit: at the top dose activity, negative = inhibition, actives largely listed as inhibitors; 310,000 compounds, 3.5% hits;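 also: Gal4-VP16 expression switched on by copper sulfate through the metallothionein promoter; potency is read from the fitted curve at half-maximal effect; nearly all actives have a fitted effect of over 50% in size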
ELG1 DNA repair = qHTS screen for small molecules that inhibit ELG1-dependent DNA repair in human embryonic kidney (HEK293T) cells expressing luciferase-tagged ELG1. HEK293T ELG1-luciferase reporter, luminescence, 16 h; DNA damage induced by 5-fluorouridine. Potency, µM (titrated, usually from 46.1 µM), inactives show at the highest dose activity change, negative = inhibition, hits mostly inhibitors. 330,000 compounds, 2.3% hits. AID 504467, 2011; also: potency is read from the fitted curve at half-maximal effect; nearly all actives have a fitted effect of over 55% in size
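HEK293T cells expressing luciferase-tagged ELG1 (2,000/well) received 5-Fluorouridine plus compound or DMSO for 16 hr at 37 °C. Luciferase was read by ONE-Glo luminescence after 30 min at room temperature.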
DT40 TDP1 CPT = qHTS for Inhibitors of human tyrosyl-DNA phosphodiesterase 1 (TDP1): qHTS in cells in presence of CPT; 420,000 compounds, 12% hits; Potency, µM (doses to about 46.2 µM), inactives show at the highest dose activity change, negative = growth inhibition, actives largely listed as inhibitors; AID 686979, 2013; chicken DT40 Tdp1-/-;hTDP1 cells + 20 nM CPT, ATP luminescence, 48 h; also: potency is read from the fitted curve at half-maximal effect; nearly all actives have a fitted effect of over 55% in size
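Chicken DT40 Tdp1-/- cells complemented with human TDP1, 400 cells/well, exposed to compounds plus 20 nM camptothecin for at least 48 h at 37 C; viability read as ATP content by CellTiter-Glo luminescence.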
IL1B secr inh = qHTS for Inhibitors of Inflammasome Signaling: IL-1-beta AlphaLISA Primary Screen; THP-1 LPS/ATP IL-1B secretion, AlphaLISA, 16 h; hits give low values; activity change, % at 57.5 µM; 360,000 compounds, 4.7% hits; in the data active = activity change below about -50%; inconclusive = mostly about -30% to -49%
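THP-1 cells pretreated 1 hr with compounds (up to 57.5 uM final), then stimulated with LPS (250 ng/mL final) plus ATP (1.25 mM final); secreted IL-1B measured by AlphaLISA after 16 hr, decreased signal indicating inhibition.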
Numbers without * were called inactive; ? = inconclusive; nt = no result given; [ ] = another dose, or the depositor's remark. Unless noted, calls follow the shape of the dose curve; as a rule, active = well fitted curve in the direction sought with a large enough effect; inconclusive = small, poorly fitted or top-dose-only effect, or another doubt; inactive = no such curve, though single readings can be large; an effect the other way counts as inactive or inconclusive. % is scaled to controls: 0 for no effect and ±100 for the full control effect.

SMILES	RORg inh	DT40 TDP1 no CPT	Gal4-VP16 FLuc	ELG1 DNA repair	DT40 TDP1 CPT	IL1B secr inh
COc1ccc(NC(=O)C2=CC(c3cccs3)=NS(=O)(=O)N2C)cc1	15%	?	1%	13%	?	-5
CCN(CC)S(=O)(=O)c1ccc2c(c1)N(CC(=O)NCCc1ccccc1)C(=O)CO2	nt	-17%	nt	nt	-21%	nt
CC(C)NC(=O)C1(C)CSCC(=O)N1Cc1cccs1 (stereo unspecified)	nt	1%	nt	nt	25%	-24
COc1ccc(NC(=O)c2nc[nH]c2C(=O)N[C@@H](C)C(=O)OC(C)(C)C)cc1	11µM*	-19%	?	-26%	?	3
O=C1NC(=S)S/C1=C/c1ccc(OC(=O)c2ccco2)cc1	0%	-8%	?	?	?	?
O=C(CSc1nc2c([nH]c3ccccc32)c(=O)n1-c1ccc(F)cc1)N1CCCc2ccccc21	nt	-14%	nt	nt	?	nt
CCOC(=O)c1c(Oc2ccc(C(=O)OC)cc2)nnc(-c2ccccc2)c1-c1ccccc1	nt	23µM*	nt	nt	16µM*	nt
CN(CC(=O)Nc1cccc(F)c1)C(=O)CCC1CCCCC1	nt	?	nt	-8%	?	-2
COc1ccc(-c2ccc3c(c2)C2CC3CCN2C(=O)C(C)(C)C)cc1 (stereo unspecified)	nt	21µM*	nt	nt	?	-6
CC(C)Oc1cccc(C(=O)C2CCCN(C(=O)c3ccccn3)C2)c1 (stereo unspecified)	41%	10µM*	0%	?	21µM*	36
O=C1C(Nc2ccc(O)cc2)=C/C(=N/S(=O)(=O)c2cccs2)c2ccccc21	11µM*	1.5µM*	13µM*	6.5µM*	1.2µM*	-99*
COc1ccc(CSC(=S)NNc2ccccc2)cc1	nt	18µM*	nt	nt	?	41
CCN(CC)CCCNC(=O)c1cc(-c2ccccc2)c(N2CCCCC2)s1	-22%	15µM*	1%	15%	?	-10
CCOC(=O)c1c(NC(=O)CSc2nc3c(c(=O)n(C)c(=O)n3C)n2C(C)C)sc(C)c1C	11%	-3%	-17%	21%	1%	15
Cc1cc(NC(=O)CSc2nc3ccccc3c(=O)n2Cc2ccccc2)no1	?	-26%	2%	-1%	-3%	2
COc1ccc(N2CCN(C(=O)c3cc4c(s3)-c3ccccc3OC4)CC2)cc1	-4%	-20%	4%	17%	-3%	-10
CC[C@]12c3[nH]c4ccccc4c3CCN1C(=O)C(CC(=O)NCCC1=CCCCC1)C[C@@H]2C(=O)N1CCN(C(=O)C2CC2)CC1 (stereo partly specified)	nt	16µM*	nt	-11%	18µM*	-9
CCCCCOC(=O)Cc1c(O)c2ccccc2n(C)c1=O	?	16µM*	2%	5%	16µM*	-20
CCOC(=O)c1c(NC(C)=O)sc2c(OCC(O)CN(CC)CC)c(Br)ccc12 (stereo unspecified)	?	21µM*	1%	?	?	?
Cc1ccc(S(=O)(=O)N(CC(=O)NCCc2ccc(Cl)cc2)c2ccccc2C)cc1	nt	13µM*	nt	nt	18µM*	nt
O=C(Nc1cccc(S(=O)(=O)NC2=NCCC2)c1)c1cc(-c2ccccn2)nc2ccccc12	-7%	16µM*	9%	-12%	23µM*	13
COc1cc2nc(CN(CCO)C3CS(=O)(=O)CC3O)nc(N3CCCCC3)c2cc1OC (stereo unspecified)	nt	-4%	nt	nt	-6%[9.04 µM]	nt
COc1cc(OC)cc(C(=O)NCCN2C(=O)S/C(=C\c3cccs3)C2=O)c1	?	16µM*	-11%	?	16µM*	-23
Cc1ccc(NC(=O)CNc2cccc(Br)c2)cc1S(=O)(=O)N1CCOCC1	nt	16µM*	nt	23µM*	?	-52*
CCCN1C(=O)/C(=C/c2ccc(C)s2)SC1=Nc1ccc(OC)cc1	2%	?	2%	-10%	?	-11
SMILES	RORg inh	DT40 TDP1 no CPT	Gal4-VP16 FLuc	ELG1 DNA repair	DT40 TDP1 CPT	IL1B secr inh
Cc1cc(=O)[nH]c(N/N=C/CCc2ccccc2)n1	?	-5%	8%	?	1%	-13
COc1ccc(N(C(=O)c2ccc3c(c2)OCO3)C2C=CS(=O)(=O)C2)c(OC)c1 (stereo unspecified)	-4%	-1%	-3%	13%	4%	0
COC(=O)CC1C(=O)NCCN1C(=O)c1sc2ccccc2c1Cl (stereo unspecified)	-26%	1%	-2%	2%	-8%	12
O=C(Nc1ccc(Cl)cc1)C1CCCC1	34%	-27%	4%	-3%	4%	-11
O=C(OCc1ccccc1)N1CCC2CC1c1cc(-c3ccc4c(c3)OCO4)ccc12 (stereo unspecified)	nt	?	nt	nt	15µM*	9
CCCOC(=O)c1ccc(Oc2cn[nH]c2-c2ccc(OC)cc2O)cc1	10µM*	21µM*	22µM*	?	15µM*	-11
CCN(c1ccccc1)S(=O)(=O)c1ccc(Oc2ccc([N+](=O)[O-])cc2)nc1	nt	?	nt	-17%	?	-14
CC(O)(c1cccnc1)c1nc(-c2cc(F)cc(F)c2)cs1 (stereo unspecified)	nt	?	nt	nt	?	-9
CCOC(=O)COc1ccccc1/C=C\[N+](=O)[O-]	16µM*	1.6µM*	3.5µM*	?	2.6µM*	-100*
CCc1ccccc1N(C)C(=O)c1cn(CC(C)C)c(=O)c2cc(OC)c(OC)cc12	nt	10µM*	nt	nt	10µM*	nt
CCOC(=O)c1ccc(NC(=O)CC2C(=O)N(c3ccc(C)cc3)C(=O)N2C2CCCCC2)cc1 (stereo unspecified)	nt	-16%	nt	nt	-25%	nt
CCOC(=O)c1c(NC(=S)Nc2ccc(F)cc2)sc2c1CCC2	10µM*	-10%	?	15%	-17%	12
Cc1nn(-c2ccccc2)c(/N=C/c2ccccc2O)c1-c1ccccc1	17%[10 µM]	1%	-4%	?	-25%	-10
